Where “and” joins values, the source holds several entries; their conditions need not be identical. Equal values may be shown once. Results filed as inconclusive are left out. Where a call stands in place of a potency, no number is given. Calls of active or inactive are those of the source. Unless noted, calls follow the shape of the dose curve; as a rule, active = well fitted curve in the direction sought with a large enough effect; inconclusive = small, poorly fitted or top-dose-only effect, or another doubt; inactive = no such curve, though single readings can be large; an effect the other way counts as inactive or inconclusive.
Tests used:
[1] = Cell Viability - BJ (AID 421; calls by dose curve;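 also: potency is read from the fitted curve at half-maximal effect; cells exposed to compound for 40 hours at 37 °C before readout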); details: BJ fibroblast viability, qHTS
Method in brief: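 Cytotoxicity as drop in intracellular ATP (CellTiter-Glo, 20 min RT) after 40 hr compound exposure of BJ fibroblasts at 37 °C. Titrations scaled between DMSO and 100 uM tamoxifen, Hill-fitted for AC50.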

[2] = Cell Viability - HepG2 (AID 433; calls by dose curve;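 also: potency is read from the fitted curve at half-maximal effect; potency for ATP loss meaning cytotoxicity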); details: qHTS
Method in brief: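 HepG2 cells, 1500 per well, treated 40 hr at 37 °C in complete medium; viability from intracellular ATP by CellTiter-Glo luminescence. Normalized to DMSO and 100 uM tamoxifen; AC50 from Hill fit of qHTS concentration-response.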

[3] = Cell Viability - MRC5 (AID 434; calls by dose curve;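 also: potency is read from the fitted curve at half-maximal effect; potency reflects cytotoxicity seen as loss of intracellular ATP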); details: MRC5 lung fibroblast viability, qHTS
Method in brief: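 qHTS cytotoxicity in human lung fibroblast MRC5 cells; 40 hr treatment, 37 °C; cellular ATP by luciferase luminescence; DMSO = 0%, 100 uM tamoxifen = 100% inhibition; Hill-fit AC50.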

[4] = biological target: Mitogen-activated protein kinase 10 (Mus musculus) (UniProt Q61831); test: JNK3 AlphaScreen Assay (AID 530; active = well fitted curve in either direction with a large enough effect, not every such curve was filed as active;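 also: kinase came from lysate of stimulated human HepG2 cells; signal reports phosphorylation of biotinylated GST-cJun 1-79 at Ser73 with 10 µM ATP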); details: JNK3 lysate, c-Jun phosphorylation; series mostly up to 57.1 µM
Method in brief: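 Room-temperature AlphaScreen kinase assay; pre-activated HepG2 lysate as JNK3 source, biotin-GST-cJun(1-79) substrate, 10 uM ATP, compound 15 min preincubation.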

[5] = Cell Viability - Renal Proximal Tubule (AID 545); details: renal proximal tubule cells viability; at 91.7 µM (top of the series), primary cells of rat origin unless noted; also: nearly all actives have a fitted effect of over 40% in size
Method in brief: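 Rat renal proximal tubule primary cells, 1000/well, exposed to compounds for 40 hr at 37 °C in complete medium; cellular ATP read by CellTiter-Glo luminescence. AC50 from concentration-response fitted with standard Hill equation.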

[6] = Cell Viability - Mesenchymal (AID 546); details: mesenchymal cells viability, qHTS; series mostly up to 91.7 µM;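 also: cells exposed to compound for 40 hours before reading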
Method in brief: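 AC50 values reflect the drop in intracellular ATP in a human kidney mesenchymal line derived from normal glomeruli. Treatment lasts 40 hr at 37 °C in complete medium, and the signal comes from CellTiter-Glo luminescence.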

[7] = Cellular Toxicity (caspase-3) Jurkat (AID 655); details: Jurkat caspase-3 activation, luminescence, DMSO = 0%, tamoxifen = 100%; at 92.2 µM (top of the series);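 also: cells exposed to compound for 16 h at 37 °C before reading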
Method in brief: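 Jurkat cells (5000/well) in complete medium exposed 16 h at 37 C; caspase-3/7 activity read by Caspase-Glo luminescence after 20 min at room temperature. Normalized to DMSO and 100 uM tamoxifen; AC50 from Hill fits.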

[8] = Cellular Toxicity (caspase-3) HUV-EC-C (AID 656); details: HUV-EC-C cells, caspase-3 activation (apoptosis), vehicle = 0, 100 µM tamoxifen = 100%; series mostly up to 92.2 µM
Method in brief: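 HUV-EC-C cells (1000/well) in complete medium, compound-treated 16 h at 37 °C; caspase-3/7 activity read by Caspase-Glo 3/7 luminescence. Normalized to DMSO (basal) and 100 uM tamoxifen (100%); AC50 from Hill-equation concentration-response fits.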

[9] = Cellular Toxicity (caspase-3) SHSY5Y (AID 657); details: SH-SY5Y caspase-3 activation, DMSO zero, 10 µM staurosporine = 100%; series mostly up to 91.7 µM
Method in brief: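 SH-SY5Y human neuroblastoma cells, 1500/well, exposed to compound for 16 hours at 37 °C in complete medium. Caspase-3/7 activity read by Caspase-Glo luminescence after 1 hr at room temperature, normalized to DMSO and 10 uM staurosporine; AC50 from Hill fit.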

[10] = Cellular Toxicity (caspase-3) BJ (AID 658); details: BJ fibroblasts, luminescence, normalized: DMSO 0%, staurosporine 100%; series mostly up to 91.7 µM
Method in brief: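 Readout: Caspase-Glo 3/7 luminescence increase in BJ cells after 16 hr treatment at 37 °C. Staurosporine and tamoxifen served as positive controls; AC50 values came from Hill modelling of data normalized to DMSO and 10 uM staurosporine.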

[11] = Cellular Toxicity (caspase-3) MRC-5 (AID 659); details: MRC-5 cells, luminescence, normalized: DMSO 0%, 10 µM staurosporine 100%; series mostly up to 91.7 µM
Method in brief: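 Concentration-dependent caspase 3/7 activation is measured in human normal lung fibroblasts (MRC-5) following 16-hour treatment. AC50 values come from standard Hill-equation modeling of luminescence normalized to DMSO and 10 uM staurosporine.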

[12] = Cellular Toxicity (caspase-3) Mesangial (AID 660); details: mesangial cells, normalized: DMSO 0%, 100 µM tamoxifen 100%; series mostly up to 91.7 µM;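 also: cells exposed to compound for 16 h before the caspase read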
Method in brief: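 Human renal glomerular mesangial cells (1000/well) were treated with compounds for 16 h at 37 °C in complete medium, then caspase 3/7 activity was read by Caspase-Glo luminescence. Data were normalized to DMSO and 100 uM tamoxifen; AC50 from Hill fits.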

[13] = Cellular Toxicity (caspase-3) SK-N-SH (AID 661); details: SK-N-SH caspase-3 activation, qHTS, DMSO as zero, staurosporine as full; series mostly up to 91.7 µM
Method in brief: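 SK-N-SH human neuroblastoma cells (1500/well) were treated with compounds for 16 hr at 37 °C in complete medium; caspase 3/7 activity was read by Caspase-Glo luminescence. AC50 came from Hill fits of data normalized to DMSO and 10 uM staurosporine.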

[14] = Cellular Toxicity (caspase-3) H-4-II-E (AID 663); details: H-4-II-E rat hepatoma, scaled: DMSO 0%, 100 µM tamoxifen 100%; series mostly up to 92.2 µM;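 also: cells exposed to compound for 16 hr before readout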
Method in brief: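 Apoptosis induction is scored as increased luminescence from caspase 3/7 substrate cleavage in rat hepatoma H-4-II-E cells exposed to compound for 16 hr. Activity is scaled between DMSO and 100 uM tamoxifen.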

[15] = Cellular Toxicity (caspase-3) Renal Proximal Tubule (AID 667); details: renal proximal tubule cells; at 91.7 µM (top of the series), primary cells freshly taken from rat, solvent-only wells 0%, staurosporine 100% unless noted;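 also: cells exposed to compound for 16 hours at 37 °C before detection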
Method in brief: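 Freshly isolated primary rat kidney proximal tubule cells, 1000/well, treated 16 hr at 37 °C, then Caspase-Glo 3/7 luminescence after 1 hr. Normalized to DMSO and 10 uM staurosporine; AC50 from Hill fit.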

[16] = qHTS Assay for Identification of Small Molecule Inducers of Hypoxia Response (AID 2120; active = well fitted curve in the direction sought with a large enough effect in the signal ratio, with a control signal flat, not every such curve was filed as active; the % refers to the signal ratio); details: hypoxia response reporter cells, beta-lactamase ratio readout; series mostly up to 104 µM
Method in brief: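 HRE-beta-lactamase reporter in CellSensor HRE-bla ME-180 cells, 2500 cells/well in Opti-MEM with 0.5% dialyzed FBS; compounds tested as titration series, 17 h at 37 degrees C. CCF4 substrate 2.5 h at room temperature; AC50 from 460/530 nm ratio.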

[17] = qHTS assay for small molecule agonists of retinoid X receptor alpha signaling (AID 588544); details: HEK293T RXRa-UAS-bla, beta-lactamase reporter, 18 h; 530 nm emission
[18] = qHTS assay for small molecule agonists of the antioxidant response element (ARE) signaling pathway measured by Nrf2-dependant transcriptional activity - cell viability counter screen (AID 720653; active = well fitted curve in the direction sought with a large enough effect in the repeat runs; an effect the other way counts as inactive or inconclusive); details: ARE-bla HepG2 viability, CellTiter-Glo ATP luminescence, 16 h; stronger effect = lower value
Method in brief: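 Cytotoxicity counter screen: intracellular ATP quantified by CellTiter-Glo luminescence in the same ARE-bla HepG2 plates, after 16 h compound exposure and a 2 h beta-lactamase substrate step.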

[19] = qHTS assay for cell viability of HEK293 cells (AID 743288); details: ATP luminescence (CellTiter-Glo), 18 h; max response: stronger effect = lower value; also: nearly all actives have a fitted effect of over 50% in size
Method in brief: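 Parental HEK293 cells, 2,000 per well, preincubated at least 5 h at 37 C, then exposed to compounds in DMSO for 18 h at 37 C. Viability by CellTiter-Glo ATP luminescence after 30 min at room temperature.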

[20] = qHTS assay for cell viability of the p53RE-bla HCT-116 cell line (AID 743292); details: p53RE-bla HCT-116 viability, ATP luminescence, 16 h; series mostly up to 95 µM; also: nearly all actives have a fitted effect of over 55% in size
Method in brief: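 ATP-based luminescent viability (CellTiter-Glo, 30 min RT) after 16 h compound treatment at 37 C of p53RE-bla HCT-116 cells, seeded at 4,000 cells/well and rested 5 h before dosing.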

CC(C)(C)OO
Potency [1]: > 92 µM (inactive)
Potency [2]: > 92 µM (inactive)
Potency [3]: > 92 µM (inactive)
outcome [4]: inactive
activity change, negative = cytotoxicity [5]: -2.92% (inactive) and -10.1% (inactive)
outcome [6]: inactive
caspase-3 activation [7]: 16.6% (inactive) and 4.19% (inactive)
outcome [8]: inactive
outcome [9]: inactive
outcome [10]: inactive
outcome [11]: inactive
outcome [12]: inactive
outcome [13]: inactive
outcome [14]: inactive
caspase-3 activation [15]: 12.8% (inactive) and -1.63% (inactive)
outcome [16]: inactive
max response [17]: 4.87% and -13.2%
max response [18]: 15% (inactive) and -27.6% (inactive)
max response [19]: -29% (inactive) and 2.51% (inactive)
Potency [20]: inactive

Brc1ccc(Oc2cc(Br)c(Br)cc2Br)c(Br)c1
Potency [1]: > 92 µM (inactive)
Potency [2]: > 92 µM (inactive)
Potency [3]: > 92 µM (inactive)
activity change, negative = cytotoxicity [5]: -20.3% [at 91.7 µM] (inactive) and -14.3% [at 91.7 µM] (inactive)
outcome [6]: inactive
caspase-3 activation [7]: 17.5% (inactive)
outcome [8]: inactive
outcome [9]: inactive
outcome [10]: inactive
outcome [11]: inactive
outcome [12]: inactive
outcome [13]: inactive
outcome [14]: inactive
caspase-3 activation [15]: 12.3% [at 91.7 µM] (inactive) and -6.38% [at 91.7 µM] (inactive)
outcome [16]: inactive
max response [18]: -1.22% (inactive) and 3.3% (inactive) and -21% (inactive)
max response [19]: -22.3% (inactive) and -23.6% (inactive)
Potency [20]: inactive

Cc1cccc(C#N)c1
Potency [1]: > 92 µM (inactive)
Potency [2]: > 92 µM (inactive)
Potency [3]: > 92 µM (inactive)
outcome [4]: inactive
activity change, negative = cytotoxicity [5]: -8.34% (inactive)
outcome [6]: inactive
caspase-3 activation [7]: 0.831% (inactive)
outcome [8]: inactive
outcome [9]: inactive
outcome [10]: inactive
outcome [11]: inactive
outcome [12]: inactive
outcome [13]: inactive
outcome [14]: inactive
caspase-3 activation [15]: 10.9% (inactive)
outcome [16]: inactive
max response [17]: -7.67%
max response [18]: -8.19% (inactive)
max response [19]: 0.442% (inactive)
Potency [20]: inactive

Clc1nc(Cl)nc(Nc2ccccc2Cl)n1
Potency [1]: > 92 µM (inactive)
Potency [2]: > 92 µM (inactive)
Potency [3]: > 92 µM (inactive)
outcome [4]: inactive
activity change, negative = cytotoxicity [5]: -4.26% (inactive)
outcome [6]: inactive
caspase-3 activation [7]: 0.489% (inactive)
outcome [8]: inactive
outcome [9]: inactive
outcome [10]: inactive
outcome [11]: inactive
outcome [12]: inactive
outcome [13]: inactive
outcome [14]: inactive
caspase-3 activation [15]: -3.95% (inactive)
outcome [16]: inactive
max response [17]: -6.76%
max response [18]: -2.86% (inactive) and -6.99% (inactive)
max response [19]: 1.75% (inactive) and 3.89% (inactive)
Potency [20]: inactive

C=CCOC(C)=O
Potency [1]: > 92 µM (inactive)
Potency [2]: > 92 µM (inactive)
Potency [3]: > 92 µM (inactive)
outcome [4]: inactive
activity change, negative = cytotoxicity [5]: -1.33% (inactive)
outcome [6]: inactive
caspase-3 activation [7]: 0.277% (inactive)
outcome [8]: inactive
outcome [9]: inactive
outcome [10]: inactive
outcome [11]: inactive
outcome [12]: inactive
outcome [13]: inactive
outcome [14]: inactive
caspase-3 activation [15]: -7.63% (inactive)
outcome [16]: inactive
max response [17]: -7.26%
max response [18]: -12.1% (inactive)
max response [19]: -4.78% (inactive)
Potency [20]: inactive

COc1cc2c(cc1O)[C@H]1Cc3ccc(OC)c(O)c3CN1CC2
outcome [4]: inactive

O=NN(CCO)CCO
Potency [1]: > 92 µM (inactive)
Potency [2]: > 92 µM (inactive)
Potency [3]: > 92 µM (inactive)
outcome [4]: inactive
activity change, negative = cytotoxicity [5]: -10.4% (inactive)
outcome [6]: inactive
caspase-3 activation [7]: -1.33% (inactive)
outcome [8]: inactive
outcome [9]: inactive
outcome [10]: inactive
outcome [11]: inactive
outcome [12]: inactive
outcome [13]: inactive
outcome [14]: inactive
caspase-3 activation [15]: 4.45% (inactive)
outcome [16]: inactive
max response [17]: -8.04%
max response [18]: -8% (inactive)
max response [19]: -4.1% (inactive)
Potency [20]: inactive

O=C(NCNC(=O)N[C@H]1C(=O)NC(=O)N1CO)N[C@H]1C(=O)NC(=O)N1CO
outcome [4]: inactive

Oc1ccc(Cl)cc1Cl
Potency [1]: > 92 µM (inactive)
Potency [2]: > 92 µM (inactive)
Potency [3]: > 92 µM (inactive)
outcome [4]: inactive
activity change, negative = cytotoxicity [5]: -7.07% (inactive)
outcome [6]: inactive
caspase-3 activation [7]: 3.55% (inactive)
outcome [8]: inactive
outcome [9]: inactive
outcome [10]: inactive
outcome [11]: inactive
outcome [12]: inactive
outcome [13]: inactive
outcome [14]: inactive
caspase-3 activation [15]: -2.5% (inactive)
outcome [16]: inactive
max response [17]: 1.97%
max response [18]: -19.8% (inactive) and -1.01% (inactive)
max response [19]: 3.78% (inactive) and -2.5% (inactive)
Potency [20]: inactive

Source: PubChem BioAssay (NCATS)
